Laboratory results: PubChem BioAssay (NCATS)
Results filed as inconclusive are left out. Calls of active or inactive are those of the source. Calls follow the shape of the dose curve; as a rule, active = well fitted curve in the direction sought with a large enough effect; inconclusive = small, poorly fitted or top-dose-only effect, or another doubt; inactive = no such curve, though single readings can be large; an effect the other way counts as inactive or inconclusive.

Experiments:
CRL-7250 = normal cell line; assay: Cytotoxic Profiling of Annotated Libraries Using Quantitative High-Throughput Screening (AID 1296008); conditions: Five cell lines viability, CellTiter-Glo ATP luminescence, 48-72 h; max response: stronger effect = lower value; also: nearly all actives have a fitted effect of over 60% in size; as to max response: % is scaled to controls: 0 for no effect and ±100 for the full control effect
Summary of the method: (§1)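 Cells exposed to compounds for 48 or 72 hr at 37 degrees Celsius. Viability read as ATP-coupled luminescence with CellTiter-Glo after 10 min at room temperature.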

HEK293 = assay: as above; conditions: Five cell lines viability, CellTiter-Glo ATP luminescence, 48-72 h; max response: stronger effect = lower value
Summary of the method: as §1

HaCat [1] = assay: as above; conditions: Five cell lines viability, CellTiter-Glo ATP luminescence, 48-72 h; max response: stronger effect = lower value
Summary of the method: as §1

KB-3-1 = assay: as above; conditions: Five cell lines viability, CellTiter-Glo ATP luminescence, 48-72 h; max response: stronger effect = lower value
Summary of the method: as §1

NIH3T3 = assay: as above; conditions: Five cell lines viability, CellTiter-Glo ATP luminescence, 48-72 h; max response: stronger effect = lower value
Summary of the method: as §1

HACAT [2] = assay: qHTS assay to identify novel small-molecules to repurpose for Merkel cell carcinoma treatment (AID 1296009); conditions: MCC and control cell lines, CellTiter-Glo viability, 72 h; at 44.8 µM (top of the series) unless noted; also: nearly all actives have a fitted effect of over 60% in size
Summary of the method: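 Cells were treated for 72 hr at 37 degree celsius with compounds in 8- or 11-point dose response. Viability was read by CellTiter-Glo luminescence, normalized to no-cell (cytotoxicity) and DMSO controls.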

C33A = assay: Primary qHTS to identify gynecologic anti-cancer compounds using libraries of approved drugs and bioactive compounds (AID 1345084); conditions: Gynecologic cancer cell panel viability, ATPlite luminescence, 48 h; series mostly up to 57.5 µM; also: % is scaled to controls: 0 for no effect and ±100 for the full control effect; nearly all actives have a fitted effect of over 55% in size
Summary of the method: (§2)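 Cell viability after 48 h drug treatment, ATPlite luminescence readout; five doses.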

CAOV3 = assay: as above; conditions: Gynecologic cancer cell panel viability, ATPlite luminescence, 48 h; series mostly up to 57.5 µM
Summary of the method: as §2

CASKI = assay: as above; conditions: Gynecologic cancer cell panel viability, ATPlite luminescence, 48 h; series mostly up to 57.5 µM
Summary of the method: as §2

Es-2 = assay: as above; conditions: Gynecologic cancer cell panel viability, ATPlite luminescence, 48 h; series mostly up to 57.5 µM
Summary of the method: as §2

HeLa = assay: as above; conditions: Gynecologic cancer cell panel viability, ATPlite luminescence, 48 h; series mostly up to 57.5 µM
Summary of the method: as §2

Hek293T = assay: as above; conditions: Gynecologic cancer cell panel viability, ATPlite luminescence, 48 h, control line for the selectivity index; series mostly up to 57.5 µM
Summary of the method: as §2

JEG-3 = assay: as above; conditions: Gynecologic cancer cell panel viability, ATPlite luminescence, 48 h; series mostly up to 57.5 µM
Summary of the method: as §2

CCOc1ccc(-c2cc(NC(=O)c3c(F)cccc3F)c(C(=O)O)s2)cc1
inactive: max response (CRL-7250) -4.12% | max response (HEK293) 1.07% | outcome (HaCat [1]) | max response (KB-3-1) -17.4% | max response (NIH3T3) -24.8% | outcome (HACAT [2]) | Potency (C33A) | Potency (CAOV3) | outcome (CASKI) | Potency (Es-2) | Potency (HeLa) | Potency (Hek293T) | Potency (JEG-3)

CC1CC2(O)OC(=O)C3=C2C(CCC3)[C@@]12C[C@@H](c1ccoc1)OC2=O (stereo partly specified)
inactive: max response (CRL-7250) 0.272% | max response (HEK293) -0.207% | outcome (HaCat [1]) | outcome (KB-3-1) | max response (NIH3T3) 0.0082% | outcome (HACAT [2]) | Potency (C33A) | Potency (CAOV3) | outcome (CASKI) | Potency (Es-2) | Potency (HeLa) | Potency (Hek293T) | Potency (JEG-3)

O=C(CC1CC(c2ccc(F)cc2F)=NO1)N1CCOCC1 (stereo unspecified)
inactive: max response (CRL-7250) -1.82% | max response (HEK293) 4.11% | outcome (HaCat [1]) | max response (KB-3-1) -13.2% | max response (NIH3T3) -0.0344% | outcome (HACAT [2]) | Potency (C33A) | Potency (CAOV3) | outcome (CASKI) | Potency (Es-2) | Potency (HeLa) | Potency (Hek293T) | Potency (JEG-3)

COc1cc(O)c2c(c1)C1(OC2=O)C(C)=CC(=O)C1O (stereo unspecified)
inactive: outcome (CRL-7250) | max response (HEK293) -12.8% | outcome (HaCat [1]) | max response (KB-3-1) 7.65% | max response (NIH3T3) 4.25% | outcome (HACAT [2]) | Potency (C33A) | Potency (CAOV3) | outcome (CASKI) | Potency (Es-2) | Potency (HeLa) | Potency (Hek293T) | Potency (JEG-3)

Cc1cccc(NC(=O)CN2CCC(c3ccccn3)CC2)c1
inactive: outcome (CRL-7250) | max response (HEK293) -3.86% | outcome (HaCat [1]) | max response (KB-3-1) -2.52% | max response (NIH3T3) 4.5% | outcome (HACAT [2]) | Potency (C33A) | Potency (CAOV3) | outcome (CASKI) | Potency (Es-2) | Potency (HeLa) | Potency (Hek293T) | Potency (JEG-3)

Cc1oc(S(=O)(=O)N2CCCCC2)cc1NC(=O)Nc1ccccc1
inactive: outcome (CRL-7250) | max response (HEK293) -1.71% | outcome (HaCat [1]) | outcome (KB-3-1) | max response (NIH3T3) -1.71% | outcome (HACAT [2]) | Potency (C33A) | Potency (CAOV3) | outcome (CASKI) | Potency (Es-2) | Potency (HeLa) | Potency (Hek293T) | Potency (JEG-3)

Cc1noc2c1-c1ccccc1C(c1ccc(Cl)cc1)=N[C@H]2CC(N)=O
inactive: max response (CRL-7250) 1.75% | max response (HEK293) -4.39% | outcome (HaCat [1]) | outcome (KB-3-1) | max response (NIH3T3) -0.413% | outcome (HACAT [2]) | Potency (C33A) | Potency (CAOV3) | outcome (CASKI) | Potency (Es-2) | Potency (HeLa) | Potency (Hek293T) | Potency (JEG-3)

CC(C)N(CCCNC(=O)Nc1ccc(C(C)(C)C)cc1)C[C@H]1O[C@@H](n2ccc3c(N)ncnc32)[C@H](O)[C@@H]1O
inactive: max response (CRL-7250) 1.45% | max response (HEK293) -23.8% | outcome (HaCat [1]) | max response (KB-3-1) -3.09% | max response (NIH3T3) -13.2% | outcome (HACAT [2]) | Potency (C33A) | Potency (CAOV3) | outcome (CASKI) | Potency (Es-2) | Potency (HeLa) | Potency (Hek293T) | Potency (JEG-3)

C=C1C[C@]23C[C@H]1CC[C@H]2[C@]1(C)CC[C@H](O)[C@@](C)(C(=O)O)[C@H]1[C@@H]3C(=O)O
inactive: max response (CRL-7250) -9.09% | max response (HEK293) 0.167% | outcome (HaCat [1]) | max response (KB-3-1) -2.4% | max response (NIH3T3) 2.39% | outcome (HACAT [2]) | Potency (C33A) | Potency (CAOV3) | outcome (CASKI) | Potency (Es-2) | Potency (HeLa) | Potency (Hek293T) | Potency (JEG-3)

NC(=O)C(O[C@@H]1O[C@H](CO[C@@H]2O[C@H](CO)[C@@H](O)[C@H](O)[C@H]2O)[C@@H](O)[C@H](O)[C@H]1O)c1ccccc1 (stereo partly specified)
inactive: outcome (CRL-7250) | max response (HEK293) -77.8% | outcome (HaCat [1]) | max response (KB-3-1) 4.92% | max response (NIH3T3) 4.15% | outcome (HACAT [2]) inactive [at 17.4 µM] | Potency (C33A) | Potency (CAOV3) | outcome (CASKI) | Potency (Es-2) | Potency (HeLa) | Potency (Hek293T) | Potency (JEG-3)

O=C(/C=C/c1ccccc1)O[C@@H]1[C@@H](CO)O[C@@](CO)(O[C@H]2O[C@H](CO)[C@@H](O)[C@H](O)[C@H]2O)[C@H]1O
inactive: outcome (CRL-7250) | max response (HEK293) 0.967% | outcome (HaCat [1]) | max response (KB-3-1) -2.31% | max response (NIH3T3) 2.88% | outcome (HACAT [2]) inactive [at 17.4 µM] | Potency (C33A) | Potency (CAOV3) | outcome (CASKI) | Potency (Es-2) | Potency (HeLa) | Potency (Hek293T) | Potency (JEG-3)

CC(=O)OC1CC(=O)C2(C)C3CC4=C(OC(C)CC4=O)OC3(C)CCC2C1(C)C (stereo unspecified)
inactive: outcome (CRL-7250) | max response (HEK293) 2.23% | outcome (HaCat [1]) | outcome (KB-3-1) | max response (NIH3T3) 1.19% | outcome (HACAT [2]) inactive [at 17.4 µM] | Potency (C33A) | Potency (CAOV3) | outcome (CASKI) | Potency (Es-2) | Potency (HeLa) | Potency (Hek293T) | Potency (JEG-3)
